Assay results published in PubChem BioAssay AID581 (PCMD, 2007).
The whole screen tested about 62,000 compounds, of which about 95 (0.2%) were called active.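 Rule for the calls: active = inhibition above 20% in each of the two mixture wells holding the compound; inactive = inhibition of 20% or less in either well.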 Only a selection was taken, and actives are over-represented in it overall.

Biological target: Cathepsin G (Homo sapiens) (UniProt P08311)
Assay: human cathepsin G inhibitors, primary screen, biochemical, pooled compound mixtures, AMC fluorescence (AID 581);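 note: 0% = enzyme control without mixture and 100% = blank lacking enzyme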
Conditions: purified enzyme, AMC-tetrapeptide fluorescence, hits give high values, screened at 5 µM (by protocol)

Cathepsin G (Homo sapiens), sequence (P08311 21-244 limits assumed): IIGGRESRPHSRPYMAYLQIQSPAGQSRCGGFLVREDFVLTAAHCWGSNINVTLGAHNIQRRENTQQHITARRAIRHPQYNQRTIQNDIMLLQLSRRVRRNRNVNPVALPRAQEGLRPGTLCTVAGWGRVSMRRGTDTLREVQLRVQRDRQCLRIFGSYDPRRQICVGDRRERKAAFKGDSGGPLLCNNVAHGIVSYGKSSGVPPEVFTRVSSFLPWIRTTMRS

inhibition, active:
O=C1CCCC(O)=C1C=NCCc1ccccc1 33.4%, COc1ccc(C(=O)n2nc(-c3ccc(Cl)cc3)nc2N)cc1OC 37.8%, COc1ccc(C(=O)n2nc(-c3ccc(C)cc3)nc2N)cc1OC 44%, COc1ccc2c(c1)CCc1c(C(=O)N3CCc4ccccc4C3)noc1-2 35%

inhibition, inactive:
CSc1nsc(SC)c1NC(=O)OC1CCCCC1 7.19%, COc1ccc(-n2c(SCC(=O)OC(C)C)nnc2-c2ccccn2)cc1 7.94%, CCN(CC)C(=O)C1CCC(C)(C(=O)O)C1(C)C (stereo unspecified) 11.2%, COc1ccc2nc(N3CCCC(O)C3)c(C#N)cc2c1 (stereo unspecified) 7.5%, COc1ccc2c(c1OC)C(=O)N(c1ncn[nH]1)C2 -3.84%, COCCCn1c2nc3ccccc3nc2c2c(=O)n(Cc3ccc(Cl)cc3)c(C)nc21 7.46%, COc1ccc(C(=O)Nc2ccc(S(=O)(=O)Nc3onc(C)c3C)cc2)cc1OC -6.97%, O=C(NCCCN1CCCCCC1)c1ccc(N2CCCC2=O)cc1 1.79%, CC1(C)Cc2ccccc2-c2nc(CN3CCOCC3)[nH]c(=O)c21 3.33%, CCCCn1nc(C(=O)N2CCc3ccccc32)c2ccccc2c1=O -0.085%, CC1CCCC(C)N1C(=O)CN1CCN(c2nc(-c3ccc(F)cc3)cs2)CC1 (stereo unspecified) -39.9%, CC1(C)CC(=O)C(C=NCCC2=CCCCC2)=C(O)C1 6.17%, O=C(CNCCO)NC12CC3CC(CC(C3)C1)C2 11.2%, CC(C)C(=O)Nc1cccc(C(=O)Nc2ccc3c(c2)OCO3)c1 10.1%, Cc1cc(Br)ccc1NC(=O)C1CCCO1 (stereo unspecified) 9.61%, O=C(Nc1ccc(S(=O)(=O)N2CCCC2)cc1Cl)C1=COCCO1 -0.78%, O=C(Cn1c(-c2ccc(Cl)cc2)noc1=O)N1CCN(c2ccccc2F)CC1 7.96%, Fc1ccc(Br)cc1/C=N/n1cnnc1 -0.86%, CCOC(=O)c1csc(NC(=O)c2ccc(S(=O)(=O)N3CCCC3)cc2)n1 -0.28%, CC1(N2CCOCC2)CC2(O)C(=[N+]1[O-])CCc1nonc12 (stereo unspecified) 11.9%, Cc1cc(C)c(C)c(S(=O)(=O)Nc2ccc(O)cc2)c1C -0.38%, Nc1c(C(=O)NCc2ccccc2)nnn1Cc1cccc(Cl)c1 -2.37%, Cc1noc(C)c1C(=O)Nc1ccccn1 -18.6%, O=C(CCCN1C(=O)CSc2ncccc21)N1CCN(c2cccc(C(F)(F)F)c2)CC1 1.22%, O=c1nc(N2CCOCC2)nc2n1CCO2 1.08%, Cn1c(SCc2c(F)cccc2Cl)nnc1-c1cnccn1 3.17%, CCN1CCN(C(=O)c2ccccc2N(C)S(=O)(=O)c2ccc(C)cc2)CC1 3.35%, CC(=O)c1c(C)n(-c2ccc(N(C)C)cc2)c2ccc(OCC(N)=O)cc12 8.67%, CC1CN(C2CCCCC2)c2nc3c(c(=O)n(C)c(=O)n3C)n2C1 (stereo unspecified) -2.58%, Cc1ccc(-c2nc(CS(=O)CC(=O)NC3CCCC3)c(C)o2)cc1 (stereo unspecified) -3.33%, COc1ccc(S(=O)(=O)NC2(C(F)(F)F)N=C3SCCN3C2=O)cc1 (stereo unspecified) 11.4%, COc1ccc(C(=O)Cn2nnc(-c3ccc(N4CCOCC4)cc3)n2)cc1OC 2.19%, CN(C)/C=C1/Nc2ccccc2C1=O -0.82%, CSCCC1NC2(C(=O)Nc3ccc(Cl)cc32)[C@@H]2C(=O)N(C3CCCC3)C(=O)[C@H]12 (stereo partly specified) 17.3%, CCCCCN(C(=O)NC(=O)Nc1ccccc1C)S(C)(=O)=O 3.6%, CCS(=O)(=O)NCCc1ccc(OC)c(OC)c1 13.1%, Cc1ccc(N2C(=O)c3oc4ccccc4c(=O)c3C2c2cccnc2)nc1 (stereo unspecified) 10.5%, COc1cc(Br)cc(/C=N/c2ncn[nH]2)c1O 10.2%, CCOC(=O)c1ccc(NC(=O)Cn2nnc(-c3ccc(C)cc3)n2)cc1 -7.1%, CCOc1ccc(C(=O)N(Cc2ccc(N(C)C)cc2)C2CCS(=O)(=O)C2)cc1 (stereo unspecified) 7.67%, O=C(Nc1cc(=O)[nH]c2ncnn12)c1ccccc1Cl -3.08%, CC(C)=C(NC(=O)c1ccco1)C(=O)NCCc1nc2ccccc2[nH]1 9.21%, Cc1cc(C(F)(F)F)nn1-c1nc(-c2ccco2)cc(C(F)(F)F)n1 -9.21%, COCCNC(=O)C(C#N)c1nc2ccccc2nc1N1CCN(Cc2ccc3c(c2)OCO3)CC1 (stereo unspecified) 8.39%, Cc1ccc2cc3cc(C(=O)N4CCCCCC4)oc3nc2c1 8.2%, O=C1N=C(N2CCOCC2)CS1 -2.67%, O=C(CCN1C(=O)COc2ccccc21)NCCCN1CCN(c2ccc(F)cc2)CC1 -3.54%, O=C(CC1CCCCC1)Nc1c2c(nn1-c1ccc(F)cc1)CS(=O)(=O)C2 -0.2%, Cc1cccc(NC(=O)CSc2nnc(CCCCCNC(=O)OC(C)(C)C)o2)c1C 6.06%, Cc1cc(=O)[nH]c(SCc2cc(Cl)ccc2OC(F)F)n1 8.17%, NC(=O)C1(N2CCCCC2)CCN(C(=O)c2ccc(C#Cc3ccccc3)o2)CC1 11.6%, CN(C)c1ccnc2sc3c(=O)n(Cc4ccccc4)cnc3c12 -4.39%, O=C(CCCC(=O)N(CC(=O)NC1CCCC1)Cc1ccccc1Cl)Nc1ccccn1 7.61%, Cc1nc(-c2ccc(NC(=O)c3cccs3)cc2)cs1 8.02%, NC(=O)CCCC1=NS(=O)(=O)c2ccccc2N1 4.5%, COCCn1c(SCC(=O)Nc2cc(Cl)ccc2OC)nc2c(c1=O)SC(C)C2 (stereo unspecified) 9.03%, O=C(Nc1ccc2c(c1)OCO2)C1CC(c2c(F)cccc2Cl)=NO1 (stereo unspecified) 9.79%, Cn1c(=O)[nH]c(=O)c2c1nc(N(CCO)Cc1ccccc1)n2Cc1ccccc1Cl 5.71%, O=C(c1cccnc1NCc1ccccc1)N1CCOCC1 -5%, CCOC(=O)c1nnn(-c2nonc2OC)c1-c1ccccc1 -2.37%, CCC1SC2=NCCN2C1(O)c1ccc(Cl)cc1 (stereo unspecified) 1.99%, CCOc1cc(CO)ccc1OCC(=O)N1CCCCC1 4.5%, Cc1cccc(NC(=O)C2CCN(S(=O)(=O)c3cccc4cccnc34)CC2)c1 10.6%, COCCCNC(=O)CCc1nc2cccnc2n1Cc1ccc(OC)cc1 11.7%, CSc1ccc(-c2c(C#N)c(N)nc3c2c(C)nn3-c2ccccc2)cc1 5.96%, c1ccc2c(c1)OCC(c1nn3cnnc3s1)O2 (stereo unspecified) 1.56%, CCOC(=O)CNC(=O)CSc1nnc(-c2cccc(OC)c2)n1CC -5.21%, c1ccc2cc(OCCN3CCCC3)ccc2c1 -4.75%, CCCc1nc2ccccc2c(=O)n1/N=C/c1ccc(O)c(O)c1 2.2%, O=C(c1ccco1)N1CCN=C1SCc1cccc(Cl)c1 -1.57%, COc1ccc(CCN=C2SCC(=O)N2C)cc1OC 11.6%, Cc1ccccc1CSc1nnc(-c2cccnc2)n1N 14.2%, CN(c1nc2ccccc2n2c(-c3ccco3)nnc12)S(=O)(=O)c1ccccc1 -5.29%, O=C(NC1(C(F)(F)F)N=C2SCCN2C1=O)c1ccco1 (stereo unspecified) 3.45%, COCCOC(=O)C1=C(C)Nc2nc(C)nn2C1c1ccccc1 (stereo unspecified) -6.8%, CC1(C)CC(=O)C=C(NC2CC(C)(C)NC(C)(C)C2)C1 6.34%, Cc1cccc(-n2c(O)c(C=Nc3ccccc3N)c(=O)[nH]c2=O)c1 -2.9%, ON=C1/C(=N\O)CC2(C/C1=N/O)OCCO2 -0.38%, CCC(=O)N1CCc2cc(S(=O)(=O)NC(C(=O)N3CCc4ccccc4C3)C(C)C)ccc21 (stereo unspecified) 4.46%, COC(=O)Nc1c(C)n(C)n(-c2ccccc2)c1=O 11.2%, CCCNC(=O)Nc1ccccc1C(=O)Nc1ccc(OC)cc1 4.04%, CN(C)c1ccc(CNC23CN4CN(CN(C4)C2)C3)cc1 -0.235%, O=c1c2ccccc2[nH]c(=S)n1CCN1CCC(=C(c2ccc(F)cc2)c2ccc(F)cc2)CC1 13.1%, CN(Cc1ccccc1)C(=O)CCNC(=O)Cn1cnc2ccccc2c1=O -3.7%, Cc1nnc(NC2=NCCCCC2)o1 -1.69%, CCOC(=O)N1CCN(C(=O)c2ccc(CN(c3ccc(C)c(C)c3)S(C)(=O)=O)cc2)CC1 11.3%, CCOC(=O)C1CCCN(C(=O)c2ccc(CS(=O)(=O)c3ccc(Br)cc3)o2)C1 (stereo unspecified) 7.41%, COc1ccccc1N1CCN(CCCCOc2ccc(F)cc2)CC1 13.1%, CCOC(=O)N1CCN(CC(=O)c2ccc3c(c2)CCN3)CC1 10.3%, Oc1c(C(c2ccccn2)N2CCOCC2)ccc2cccnc12 (stereo unspecified) 13.3%, CC(=O)N1CSCC1C(=O)O (stereo unspecified) 10.9%, N#Cc1c(/N=C/N2CCCC2)oc(-c2ccccc2)c1-c1ccccc1 9.67%
